Compounds with a hit are over-represented: about 10% of the library has one in this group of screens.
ALOX12 inhib – qHTS Assay for Inhibitors of 12-hLO (12-human lipoxygenase); Polyunsaturated fatty acid lipoxygenase ALOX12 (Homo sapiens), P18054; purified 12-hLO, xylenol orange hydroperoxide absorbance; actives 0.12% (n = 150,000); AID 1452, 2008; Potency, µM (doses to about 57.1 µM), inactives show at the highest dose activity change, negative = inhibition, hits mostly inhibitors; active = well fitted inhibition curve with a large enough effect; inconclusive = small, poorly fitted or top-dose-only effect; also: potency is read from the fitted curve at half-maximal effect; nearly all actives have a fitted effect of over 55% in size
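Xylenol orange chromogenic assay: hydroperoxide from 12hLO oxidises Fe(II), giving red-shifted Fe(III)-XO absorbance. Conditions: 150 nM enzyme, 40 uM arachidonic acid, 25 mM Hepes pH 7.0, 0.01% Triton X-100, 30 min, room temperature.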
LMNA splice mod – qHTS Assay for Modulators of Lamin A Splicing; HeLa LMNA splicing GFP/RFP minigene ratio, 48 h; Potency, µM (top dose mostly 46.1 µM), for inactives: at the top dose ratio change, negative = inhibition, hits mostly inhibitors; actives 0.01% (n = 200,000); AID 1487, 2009; active = well fitted inhibition curve with a large enough effect in the signal ratio, with a control signal flat, not every such curve was filed as active; inconclusive = small, poorly fitted or top-dose-only effect, or effect the other way, or a change in a side signal; the % refers to the signal ratio; also: potency is read from the fitted curve at half-maximal effect
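Read-out is the ratio of GFP to DsRed2 object intensity, acquired by 488 nm laser-scanning cytometry on HeLa lamin A-EGFP minigene reporter cells. Compound incubation 48 hrs at 37 °C in Opti-MEM with 2% FBS; DMSO 0.5% final.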
HPGD block – qHTS Assay for Inhibitors of HPGD (15-Hydroxyprostaglandin Dehydrogenase) | 15-hydroxyprostaglandin dehydrogenase [NAD(+)] (Homo sapiens), P15428 | purified HPGD, NADH fluorescence kinetic, PGE2 substrate | Potency, µM, inactives show at the top dose activity change, negative = inhibition, actives largely listed as inhibitors | actives 4.3% (n = 150,000) | AID 894, 2007; also: potency is read from the fitted curve at half-maximal effect
Target sequence (P15428 whole entry, looked up): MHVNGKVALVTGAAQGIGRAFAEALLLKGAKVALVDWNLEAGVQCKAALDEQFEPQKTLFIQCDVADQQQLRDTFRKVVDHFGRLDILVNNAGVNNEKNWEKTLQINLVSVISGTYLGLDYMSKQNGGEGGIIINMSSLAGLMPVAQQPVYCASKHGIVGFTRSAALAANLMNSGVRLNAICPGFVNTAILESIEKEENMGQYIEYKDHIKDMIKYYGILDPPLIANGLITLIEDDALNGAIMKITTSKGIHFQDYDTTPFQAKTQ
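20 nM HPGD preincubated 15 min at room temperature with compound in 50 mM Tris-HCl pH 8, 0.01% Tween 20. Started with 1 mM NAD+ and 30 uM prostaglandin E2; NADH fluorescence (360/450 nm) read 5 times over 30-s intervals, last minus first.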
ALDH1A1 inh – qHTS Assay for Inhibitors of Aldehyde Dehydrogenase 1 (ALDH1A1) | Aldehyde dehydrogenase 1A1 (Homo sapiens), P00352 | Purified ALDH1A1, NADH fluorescence, propionaldehyde substrate | Potency, µM (titrated, usually from 75.3 µM), without a hit: top-dose activity, negative = inhibition, most hits filed as inhibitors | actives 7.3% (n = 220,000) | AID 1030, 2008;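 also: potency is read from the fitted curve at half-maximal effect; plate controls were no enzyme wells and a reference inhibitor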
PNC inhibitor – High Content Assay for Compounds that inhibit the Assembly of the Perinucleolar Compartment; PC3M PTB-GFP, PNC prevalence imaging, 16 h; active compounds read low; activity change (PNC), negative = inhibition, % at 10 µM; actives 3.1% (n = 140,000);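 active = readout at or below -70, meaning at least 70% loss of cells showing the perinucleolar compartment, a nuclear body marking cancer cells; inconclusive = readout between -30 and a set limit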;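 also: plate controls were DMSO wells for no effect and camptothecin positive control wells for full effect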
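Compounds are pinned in duplicate onto adhered PC3M cells stably expressing GFP-tagged PTB and incubated 16 h at 37 C. Cells are then fixed, nuclei stained with Hoechst, and PNC-positive cells counted.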
Numbers without * were called inactive; u = inconclusive; x = not tested or not shown; [ ] = dose if it differs, or a comment. Unless noted, calls follow the shape of the dose curve; as a rule, active = well fitted inhibition curve with a large enough effect (not every such curve was filed as active); inconclusive = small, poorly fitted or top-dose-only effect, or another doubt; inactive = no such curve, though single readings can be large or run the other way. Unless noted, % is scaled to controls: 0 for no effect and ±100 for the full control effect.

SMILES	ALOX12 inhib	LMNA splice mod	HPGD block	ALDH1A1 inh	PNC inhibitor
CN1C(=O)/C(=C/c2ccccc2OCc2ccc(C(=O)O)cc2)NC1=S	x	x	x	3%	x
CN1CC=C2C(C#N)=C(N)C(C#N)(C#N)C(c3ccsc3)C2C1 (centres undefined)	-15%	2%	u	u	u
CCOC(=O)c1c(NC(=O)CN(C)C2CCN(C)CC2)sc(C(=O)Nc2ccccc2)c1C	x	-1%[9.22 µM]	x	u	x
C=CCn1c(SCC(=O)NCCOC)nc2scc(-c3ccco3)c2c1=O	-30%	10%	-13%	7.9µM*	11
O=C(Nc1cccnc1)c1ccc2c(c1)C(=O)N(CC1CCCO1)C2=O (centres undefined)	x	-6%[46 µM]	x	u	x
CC1CCN(S(=O)(=O)c2ccc(C(=O)Nc3nc4ccc(F)cc4s3)cc2)CC1	x	-1%[46 µM]	x	x	x
COc1ccc(CN[C@H](C)C(=O)O)cc1	-4%[11.4 µM]	x	4%	7%[13.5 µM]	x
COC(=O)[C@@]1(Cc2ccc(F)cc2)[C@H]2c3cc(C(=O)N4CCCC4)n(Cc4c(CO)[nH]cc(C)c4=O)c3C[C@H]2CN1C(=O)c1ccccc1	-2%	x	-12%	-6%	x
Cc1ccc(C(=O)/C=C/C(=O)c2ccc(C)cc2)cc1	x	u	x	0.89µM*	x
COc1ccc(C(=O)N2CCCC(CCC(=O)NCc3ccc(F)c(F)c3)C2)cc1F (centres undefined)	x	u	x	-6%	x
NC(=S)Cc1nc(-c2ccc(Cl)cc2)cs1	x	x	x	2µM*	x
COc1ccc(NC(=O)Cn2c(=O)n(CC3CCCO3)c(=O)c3ccccc32)c(OC)c1 (centres undefined)	x	u	x	0.028µM*	x
C=CCn1c(SCC(=O)NCC2CCCO2)nc2scc(-c3ccco3)c2c1=O (centres undefined)	-2%	-11%	-26%	25µM*	-13
CC1(C)C(c2ccccc2)=[N+]([O-])CN1O	-2%	8%	-3%	7.9µM*	2
COc1ccccc1N1CCN(C(=O)CCn2c(=O)[nH]c3ccccc3c2=O)CC1	8%	-2%	-6%	11%	-107*
CN1CCN(C(=O)c2ccc(CN(c3ccccc3)S(=O)(=O)c3ccccc3)cc2)CC1	x	u	x	11%	x
C=CCn1c(=S)[nH]c2scc(-c3cccs3)c2c1=O	x	u	x	13µM*	x
CCC12CCCN3CCC4(C(=C(C(=O)OC)C1)Nc1ccccc14)C32 (centres undefined)	-11%	12%	-22%	20µM*	u
COc1ccc(NC(=O)c2cc(C)nc3c2c(C)nn3-c2ccc(C)cc2)cc1OC	x	5%[46 µM]	x	x	x
CCOC(=O)C1=C(C)C(c2ccccc2OC)NC(=S)N1 (centres undefined)	-9%	-2%	-10%	3.5µM*	u
O=C(O)CCC(=O)NC1CCCCC1	10%	-16%	-4%	-8%	-12
COc1cccc(-c2nc(CS(=O)(=O)CC(=O)Nc3cc(C)ccc3C)c(C)o2)c1	2%	-9%	-13%	2%	-119*
c1ccc(Cc2nnc3sc(-c4ccncc4)nn23)cc1	1%	-1%	11µM*	7.9µM*	u
O=C1/C(=C/c2c[nH]c3ccccc23)CCC/C1=C\c1c[nH]c2ccccc12	-13%	u	-25%	1.3µM*	14
c1ccc(OCc2nc3c4c(ncn3n2)-c2ccccc2CC42CCCC2)cc1	1%	-13%	-30%	u	-125*
SMILES	ALOX12 inhib	LMNA splice mod	HPGD block	ALDH1A1 inh	PNC inhibitor
Nc1nc2ccccc2n1/N=C/c1ccc([N+](=O)[O-])s1	-3%	u	-21%	-6%	-83*
O=C(Nc1ccc(S(=O)(=O)Nc2ncccn2)cc1)c1ccc2ncsc2c1	x	x	x	7.1µM*	x
CN(c1ccc(C(=O)Nc2nccs2)cc1)S(=O)(=O)c1ccccc1	-6%	u	8.9µM*	17%	-17
COc1ccc(C(=O)Nc2ccc3nc(SCC(=O)N(C)c4ccccc4)sc3c2)cc1	x	8%[46 µM]	x	x	x
COc1ccc(OC)c(CNC(=O)c2ccc(C)c(NC(=O)c3nsc4ccccc34)c2)c1	x	6%[46 µM]	x	x	x
COc1ccc2c(c1)CCC1C2=NN(/C(C)=C/C(C)=O)C1c1cccc(F)c1 (centres undefined)	x	x	x	28µM*	x
O=C(Cn1c(NCCCO)nc2ccccc21)c1cccc(Br)c1	-2%	4%	-25%	28µM*	27
COc1ccccc1OCCSc1nnnn1-c1ccc(C)cc1	-7%	-12%	-14%	-15%	u
Cc1cccc(N2CC(C(=O)Nc3nnc(SCC(=O)Nc4nccs4)s3)CC2=O)c1 (centres undefined)	0%	-4%	-8%	2%	12
COc1ccc(C(=O)NCc2cccnc2)cc1OC	2%	11%	-13%	25µM*	u
COC(=O)CN1C(=O)C2(C(C#N)=C(N)Oc3n[nH]c(-c4cccs4)c32)c2ccccc21 (centres undefined)	-3%	7%	-2%	2.2µM*	u
CC(C)c1ccc(C(=O)NCCCN(C)C)cc1	2%	1%	14µM*	2%	u
O=C(COC(=O)C1CCN(S(=O)(=O)c2cccs2)CC1)c1ccccc1	x	2%[46 µM]	x	0%	x
CSc1cccc(NC(=O)/C=C/c2ccco2)c1	x	7%[46 µM]	x	3.2µM*	x
Cc1ccc(-c2cc(C(=O)O)c3cc(Br)ccc3n2)o1	-1%	-4%	u	u	-28
Cc1c(=O)n(OCc2ccccc2)c2ccccc2[n+]1[O-]	-8%	9%	-12%	u	5
Cc1ccc(-c2csc(NC(=O)CSC3=NCCS3)n2)cc1	-1%	-5%	-17%	-12%	-25
CCCC/C(=N\NC(=O)c1ccc(Br)o1)c1ccccc1	1%	3%	-3%	-3%	-114*
Brc1ccc(Oc2nsnc2N2CCOCC2)cc1	-5%	16%	-15%	4%	10
CCOc1ccc(S(=O)(=O)NCCc2csc3nc(-c4ccc(F)cc4)nn23)cc1	x	0%[46 µM]	x	x	x
COC(=O)c1ccc2c(=O)n(CCCCCC(=O)NCc3ccc(Cl)cc3)c(=O)[nH]c2c1	x	-4%[46 µM]	x	x	x
O=C(c1ccc(S(=O)(=O)Cc2cc(F)ccc2F)c([N+](=O)[O-])c1)N1CCCCC1	3%	u	14µM*	8.9µM*	-29
CCCN(CCC)C(=O)CC(c1ccc(F)cc1)c1ccco1 (centres undefined)	-5%	2%	1%	u	24

Source: PubChem (National Center for Advancing Translational Sciences (NCATS))
